Screens deposited in PubChem BioAssay by National Center for Advancing Translational Sciences (NCATS).
Most compounds without a hit are left out; they make up all but 12% or so of the library.
HP1b binding inh – HP1-beta chromodomain-methylated histone interaction inhibition; P83916; AlphaScreen HP1-beta / biotin-H3K9me3 peptide binding; Potency, µM (highest dose often 114 µM), for inactives: at the highest dose activity change, negative = inhibition, hits mostly inhibitors; 390,000 compounds, 0.56% hits; also: nearly all actives have a fitted effect of over 70% in size
Target sequence (P83916 whole entry, looked up): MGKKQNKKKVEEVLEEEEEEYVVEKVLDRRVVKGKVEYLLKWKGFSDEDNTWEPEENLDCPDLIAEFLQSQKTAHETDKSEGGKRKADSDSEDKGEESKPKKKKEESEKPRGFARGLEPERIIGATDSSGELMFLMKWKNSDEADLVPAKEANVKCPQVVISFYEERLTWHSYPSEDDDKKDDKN
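Compound inhibition of the preformed complex between 50 nM HP1-beta and 50 nM biotinylated H3K9me3 peptide was read by AlphaScreen. Buffer was PBS pH 7.4 with 0.01% Tween-20. Incubations ran 30 min at room temperature, with 10 ug/mL donor/acceptor beads.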
G9a inh – inhibitors of human histone lysine methyltransferase G9a; AID 504332; 350,000 compounds, 8.8% hits; Potency, µM (doses to about 102 µM), for the others: at the highest dose activity, negative = inhibition, actives largely listed as inhibitors; Q96KQ7; G9a H3K9 monomethylation, AlphaScreen, 2 h; also: % is scaled to controls: 0 for no effect and ±100 for the full control effect; nearly all actives have a fitted effect of over 75% in size
Target sequence (Q96KQ7 913-1193 limits assumed): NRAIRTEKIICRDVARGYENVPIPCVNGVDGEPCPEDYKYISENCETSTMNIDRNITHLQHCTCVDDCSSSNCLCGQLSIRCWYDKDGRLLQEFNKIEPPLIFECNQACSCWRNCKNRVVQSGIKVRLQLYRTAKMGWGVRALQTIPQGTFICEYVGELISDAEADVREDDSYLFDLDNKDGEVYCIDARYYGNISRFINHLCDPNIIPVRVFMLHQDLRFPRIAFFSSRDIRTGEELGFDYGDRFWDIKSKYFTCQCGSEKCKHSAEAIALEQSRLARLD
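AlphaScreen read-out: biotin-H3K9 peptide (500 nM) methylation by 20 nM enzyme with 20 uM SAM, 2 h at room temperature after 15 min compound preincubation; anti-monomethyl H3K9 antibody plus donor/acceptor beads, 10 min dark.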
BAZ2B inh – inhibitors of human BAZ2B bromodomain; AlphaScreen BAZ2B-H3K14Ac peptide displacement; Potency, µM (series often up to 114 µM), inactives show top-dose activity change, negative = inhibition, most hits filed as inhibitors; 360,000 compounds, 4.4% hits; also: % is scaled to controls: 0 for no effect and ±100 for the full control effect; nearly all actives have a fitted effect of over 60% in size
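Compounds, titrated to a top concentration of 110 uM, were incubated 30 min at room temperature with preformed BAZ2B/acetyl-K14 H3 peptide complex (50 nM each). Proximity signal was measured by AlphaScreen after 20 min with beads.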
JMJD2A Tudor inh – inhibitors of human JMJD2A Tudor domain | O75164 | AlphaScreen JMJD2A-Tudor / H3K4me3 peptide binding | Potency, µM (highest dose often 114 µM), inactives show at the top dose activity change, negative = inhibition, actives largely listed as inhibitors | 390,000 compounds, 4.4% hits | AID 504339; also: % is scaled to controls: 0 for no effect and ±100 for the full control effect; nearly all actives have a fitted effect of over 50% in size
Sfp inh – Sfp phosphopantetheinyl transferase inhibition; Potency, µM, without a hit: largest response in the series, negative = inhibition, usual class: inhibitors; AID 1490; 310,000 compounds, 3.5% hits; Q9F4F7; Biochemical Sfp PPTase activity, qHTS;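 also: the enzyme is Sfp with the accession as filed and its product quenches rhodamine fluorescence; 0% = enzyme reaction without inhibitor and -100% = no enzyme wells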
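With Hepes-Na pH 7.6 buffer containing 10 mM MgCl2, Sfp (15 nM) modified BHQ-2-YbbR (12.5 uM) using rhodamine-CoA (5 uM). Two reads 30 minutes apart at 525/598 nm yielded each well's rate.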
L3MBTL1 inh – inhibitors of human L3MBTL1 | Q9Y468 | AlphaScreen L3MBTL1–H3K9me1 peptide binding | Potency, µM (doses to about 57.1 µM), for the others: top-dose activity, negative = inhibition, most hits filed as inhibitors | 230,000 compounds, 0.66% hits; also: % is scaled to controls: 0 for no effect and ±100 for the full control effect; nearly all actives have a fitted effect of over 60% in size
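Displacement of a biotinylated histone H3(1-15) peptide monomethylated at Lys9 (75 nM) from L3MBTL1 (50 nM) was measured by AlphaScreen after a 30 min room-temperature compound incubation; cefsulodin titration served as intraplate control.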
* = called active by the depositor; ? = inconclusive; / = no result given; [ ] = another dose, or the depositor's remark. Calls follow the shape of the dose curve; as a rule, active = well fitted curve in the direction sought with a large enough effect; inconclusive = small, poorly fitted or top-dose-only effect, or another doubt; inactive = no such curve, though single readings can be large; an effect the other way counts as inactive or inconclusive. Potency is read from the fitted curve at half-maximal effect.

SMILES	HP1b binding inh	G9a inh	BAZ2B inh	JMJD2A Tudor inh	Sfp inh	L3MBTL1 inh
C[C@]12O[C@H](C[C@]1(O)CO)n1c3ccccc3c3c4c(c5c6ccccc6n2c5c31)CNC4=O	/	-24.6%[12.7 µM]	/	/	-0.1%	/
CCCCCC(=O)Nc1nc(C)c(-c2csc(Nc3ccc(Cl)cc3)n2)s1	-22.3%	41.5%[0.501 µM]	?	?	4.5%	-15.1%
COc1cc(/C=C2\SC(=O)N(Cc3ccc(F)cc3)C2=O)cc([N+](=O)[O-])c1O	15.8µM*	/	8.91µM*	28.2µM*	12.3%	?
Cn1c(SCC(=O)N2CCN(Cc3ccccc3)CC2)nnc1-c1ccncc1	30.2%	11.2µM*	-0.8%	-9.7%	15.7%	4.6%[11.4 µM]
COc1cccc(N2CCN(C(=O)C3Cc4ccccc4N3C(C)=O)CC2)c1 (stereo not given)	-7.6%	19.4%[59 µM]	-6.6%	-17.2%	/	/
CCC(Sc1ncccc1C(=O)Oc1ccccc1Cl)C(=O)Nc1ccccc1OC (stereo not given)	43.5%	1.3%[59 µM]	-1.2%	-15.0%	/	/
COc1cccc(NC2=C(NCCO)C(=O)c3ccccc3C2=O)c1	?	-1.9%[0.501 µM]	35.5µM*	50.1µM*	-6.7%	0.5%[2.29 µM]
Cc1ccc(-n2ncc3c(NCc4ccco4)ncnc32)c(C)c1	23.9%	50.1µM*	?	-26.9%	-0.3%	-12.2%
COC(=O)N[C@H](C[N+](=O)[O-])c1cccc(C)c1	/	/	/	/	-14.1%	/
Cc1ccccc1NC(=S)N(Cc1ccco1)C(C)c1ccccn1 (stereo not given)	14.9%	0.5%	-1.2%	-21.2%	79.4µM*	/
COn1c(-c2ccccc2)nc2c1CCc1c-2no[n+]1[O-]	19.1%	13.8%[59 µM]	5.7%	-5.7%	19.4%	/
COc1cc(C)c(NC(=S)NCCCN2CCOCC2)cc1OC	25.5%	35.5µM*	-18.8%	-3.4%[57.1 µM]	-25.2%	/
Cc1ccc(CCC(=O)Nc2ccc(CC(=O)O)cc2)o1	-0.5%	56.2µM*	-19.9%	?	?	-11.3%
CCOc1cc(/C=C\[N+](=O)[O-])ccc1OCC(=O)N1CCOCC1	9.1%	10µM*	0.4%	6.2%	39.8µM*	12.8%
O=C(CSc1nc2c([nH]c3ccccc32)c(=O)n1-c1ccc(Cl)cc1)N1CCOCC1	52.5%[57 µM]	8.3%[59 µM]	42.2%	-5.8%	/	/
CCOC(=O)Cn1c2c(c(=N)c3c1CCC3)CCC2	57.0%	11.8%[59 µM]	58.0%	-0.9%	4.2%	16.9%
COc1ccc(NC(=O)/C=C/c2ccc(C)o2)cc1S(=O)(=O)N1CCOCC1	-3.8%	6.31µM*	?	-17.5%	50.1µM*	-5.4%
C[C@@H]1CC2[C@@H]3C[C@H](F)C4=CC(=O)C(Cl)=C[C@]4(C)[C@@]3(F)[C@H](O)C[C@]2(C)[C@@]1(O)C(=O)CO (stereo not given in full)	/	-31.7%[12.7 µM]	/	/	13.3%	/
Cc1ccc(NC2CCCN(C(=O)c3ccc4nccnc4c3)C2)cc1C (stereo not given)	11.2%	-4.1%	-22.1%	-16.0%	17.1%	/
COc1ccc(/C=N/Nc2nc(-c3ccc(C)cc3)c(NC(C)=O)s2)cc1	?	10µM*	?	56.2µM*	7.9%	-14.0%
CCCNc1nc2ccccc2c(=O)[nH]1	1.7%	7.8%	4.2%	-2.1%	17.8%	/
O=[N+]([O-])c1ccc(S(=O)(=O)Nc2ccc(S(=O)(=O)N3CCCC3)cc2)cc1	13.6%	35.5µM*	-20.5%	-0.7%	-6.3%	/
NS(=O)(=O)c1ccc(-c2ccc(/C=N/NC(=O)c3ccccc3O)o2)cc1	38.2%	/	-3.8%	-12.9%	-25.2%	/
CCc1ccccc1NC(=O)CSc1ncc(S(=O)(=O)c2ccccc2)c(N)n1	7.7%	12.6µM*	1.2%	-21.5%	/	/
COc1ccc(NC(=O)CN(C)C(=O)c2cn(-c3ccccc3)nc2-c2ccc(F)cc2)cc1	9.1%	-17.3%[12.7 µM]	-3.2%	-12.8%	/	-4.0%
SMILES	HP1b binding inh	G9a inh	BAZ2B inh	JMJD2A Tudor inh	Sfp inh	L3MBTL1 inh
Cc1ccnc(N2C(=O)c3cccc4c([N+](=O)[O-])ccc(c34)C2=O)c1	1.7%	?	4.6%	-25.2%	-9.5%	-4.0%
O=C(c1ccccc1)[C@@H]1[C@@H]2C(=O)N(c3ccc(F)cc3)C(=O)[C@@H]2C2CCCN21 (stereo not given in full)	-10.4%	/	-1.2%	?	89.1µM*	7.5%
CCCc1nnc(NC(=O)C2CC(=O)N(C3CCCC3)C2)s1 (stereo not given)	-9.1%	22.4µM*	0.8%	-11.3%	-19.4%	/
CN(C)CCCN(C(=O)c1ccc(S(=O)(=O)N2CCc3ccccc3C2)cc1)c1nc2c(F)cc(F)cc2s1	-4.5%	35.5µM*	?	?	/	-1.6%
Cc1ccc(NC(=O)c2ccc(Cl)cc2Cl)c(C(=O)c2ccccc2)c1	30.1%	0.2%[59 µM]	1.7%	3.6%	/	/
O=C(O)CCC(=O)NCCn1c(-c2ccccc2)csc1=Nc1ccccc1	0.6%	?	?	-15.9%	-8.1%	1.8%
Cc1cccc(NC(=O)CSCC(=O)Nc2cccc(S(=O)(=O)N3CCCCCC3)c2)c1	0.7%	35.5µM*	-35.9%	-21.4%	/	-8.0%
CC(O)CSc1nc2c(c(=O)[nH]c(=O)n2C)n1CC(O)COc1ccccc1 (stereo not given)	-9.0%	11.2µM*	-20.1%	-4.5%	-40.8%	12.0%
CC(C)c1ccc(S(=O)(=O)c2cnc(SCC(=O)Nc3ccc(F)cc3F)nc2N)cc1	19.9%	5.7%[59 µM]	-3.6%	-9.6%	/	/
O=C(NNc1cc(Cl)ccc1Cl)C1CCC1	-4.7%	50.1µM*	0.1%	70.8µM*	13.9%	-0.9%
Cc1c(C(=O)NCc2ccc(Cl)cc2)sc2nc3n(c(=O)c12)CCCC3	114.7%	11.2µM*	-23.1%	9.2%	/	/
CCOc1cc(N2CCOCC2)c(OCC)cc1NC(=O)c1cc(-c2ccco2)nc2ccccc12	?	8.91µM*	/	50.1µM*	28.2µM*	-9.6%
CN(C)c1cccc2c(C=C(C#N)C#N)ccc(N(C)C)c12	22.4µM*	8.91µM*	20µM*	15.8µM*	-4.4%	-15.2%
Cn1c(N2CCN(c3ccccn3)CC2)nc2c1c(=O)n(Cc1ccccc1Cl)c(=O)n2C	48.3%	/	/	0.0%	/	/
COc1cc(OC)c(OC)cc1CN1CCN(C(=O)CC(C)C)CC1	?	17.8µM*	?	1.58µM*	8.9%	-2.6%
COc1cccc(Nc2c(Nc3cccc(OC)c3)c(=O)c2=O)c1	6.1%	-81.8%	?	-32.8%	21.3%	/
COCCN=C1Sc2nc3ccc(C)cc3cc2CN1Cc1ccco1	41.4%	?	?	-23.6%	44.7µM*	/
COc1ccc(OC)c(S(=O)(=O)ON2C(=O)c3ccccc3C2=O)c1	?	1.41µM*	9.0%[0.457 µM]	89.1µM*	-100.5%	2.0%
CN(C)c1ccc(/C=C/c2nc3ccccc3s2)cc1	39.8µM*	18.6%[0.501 µM]	31.6µM*	20µM*	-5.8%	-20.2%
COC(=O)c1ccc(C2c3c(oc4ccccc4c3=O)C(=O)N2CCCN2CCOCC2)cc1 (stereo not given)	45.7%	35.5µM*	-2.9%	-12.0%	25.1µM*	3.7%
Cc1nn(-c2ccccc2)c2c1C(c1ccc([N+](=O)[O-])cc1)C(C#N)=C(N)O2 (stereo not given)	-0.5%	50.1µM*	?	-33.1%	-11.5%	-16.3%
c1ccc(CNc2oc(-c3ccccc3)nc2-c2ccccc2)cc1	/	/	/	/	-12.5%	/
Cc1ccccc1CNC(=O)c1oc2c(c1C)-c1nn(Cc3ccc(Cl)cc3)cc1CC2	8.7%	-27.5%[59 µM]	-23.5%	-26.3%	/	/
